# Experiments:
# Assay in all cases: PBM binding z-score (relative to random genomic background probes); higher = stronger binding; sequences stand for … in GC…GCGATTGACAGCGTAGAATGAAGG
# [1] = test system: FXR:RXRa (NR concentration 270 nM, RXRa partner concentration 90 nM)
# Summary of the method: (§1)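 For binding z-scores, the reference was random background probes on custom Agilent 4×180K protein-binding microarrays. These arrays were incubated 1 h with ligand-free nuclear receptor dimers in PBS pH 7.4, 2% milk, 0.02% Triton X-100, 1 mM DTT, 0.2 mg/mL BSA and 0.4 mg/ml salmon testes DNA. Fluorescence was scanned after antibody detection of each partner (one per run) and regression-normalized.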
# [2] = test system: LXRa:RXRa (NR concentration 270 nM, RXRa partner concentration 90 nM)
# Summary of the method: as §1
# [3] = test system: LXRa homodimer (NR concentration 270 nM)
# Summary of the method: as §1
# [4] = test system: LXRb:RXRa (NR concentration 270 nM, RXRa partner concentration 90 nM)
# Summary of the method: as §1
# [5] = test system: LXRb homodimer (NR concentration 270 nM)
# Summary of the method: as §1
# [6] = test system: PPARa:RXRa (NR concentration 270 nM, RXRa partner concentration 90 nM)
# Summary of the method: as §1
# [7] = test system: PPARg:RXRa (NR concentration 180 nM, RXRa partner concentration 90 nM)
# Summary of the method: as §1
# [8] = test system: PPARg:RXRa 270nM:90nM, anti-RXR (NR concentration 270 nM, RXRa partner concentration 90 nM)
# Summary of the method: as §1
# [9] = test system: PPARg:RXRa 30nM:10nM, anti-RXR (NR concentration 30 nM, RXRa partner concentration 10 nM)
# Summary of the method: as §1
# [10] = test system: PPARg:RXRa 90nM:30nM, anti-RXR (NR concentration 90 nM, RXRa partner concentration 30 nM)
# Summary of the method: as §1
# [11] = test system: PPARg:RXRa DBDmut IVT, anti-RXR (DBD mutation: RXRa K156A/R161A, NR concentration 270 nM, RXRa partner concentration 90 nM)
# Summary of the method: as §1
# [12] = test system: PPARg:RXRa IVT, anti-PPARg (NR concentration 270 nM, RXRa partner concentration 90 nM)
# Summary of the method: as §1
# [13] = test system: PPARg DBDmut:RXRa IVT, anti-PPARg (DBD mutation: PPARg1 K132A/R137A, NR concentration 270 nM, RXRa partner concentration 90 nM)
# Summary of the method: as §1
# [14] = test system: PPARg DBDmut IVT, anti-PPARg (DBD mutation: PPARg1 K132A/R137A, NR concentration 270 nM)
# Summary of the method: as §1
# [15] = test system: PPARg homodimer (NR concentration 180 nM)
# Summary of the method: as §1
# [16] = test system: PXR:RXRa (NR concentration 270 nM, RXRa partner concentration 90 nM)
# Summary of the method: as §1
# [17] = test system: PXR homodimer (NR concentration 270 nM)
# Summary of the method: as §1
# [18] = test system: RARa:RXR (NR concentration 270 nM, RXRa partner concentration 90 nM)
# Summary of the method: as §1
# [19] = test system: RARa homodimer (NR concentration 270 nM)
# Summary of the method: as §1
# [20] = test system: RARb:RXRa (NR concentration 270 nM, RXRa partner concentration 90 nM)
# Summary of the method: as §1
Sequence,PBM binding z-score [1],PBM binding z-score [2],PBM binding z-score [3],PBM binding z-score [4],PBM binding z-score [5],PBM binding z-score [6],PBM binding z-score [7],PBM binding z-score [8],PBM binding z-score [9],PBM binding z-score [10],PBM binding z-score [11],PBM binding z-score [12],PBM binding z-score [13],PBM binding z-score [14],PBM binding z-score [15],PBM binding z-score [16],PBM binding z-score [17],PBM binding z-score [18],PBM binding z-score [19],PBM binding z-score [20]
TTACCAAAGTGAGCTGAGGTCGTTGATCCAACTC,0.648,0.0425,-0.525,0.222,-1.12,0.635,-0.509,-0.168,0.0696,-0.371,-0.795,-0.309,-0.436,-0.706,-0.866,2.11,0.201,1.44,-1.13,0.34
CCTACTAGGCCACGAAAGGTCATTGATTCAGTGA,4.02,5.66,5.5,4.32,0.558,4.84,5.77,5.3,2.35,4.43,6.91,6.28,0.693,0.0553,3.43,5.44,1.96,5.45,2.79,4.06
ATCTCTAGGTAAGACTCAGGTCAGTGAAGAACGC,0.852,0.72,0.909,0.721,0.721,1.03,0.296,0.86,0.135,0.413,1.9,1.67,0.483,1.13,1.65,0.724,0.764,0.911,0.98,1.62
CGTGCAAGGTCAAAGGTCAGTGAAGAGATGACGG,8.16,6.9,3.14,6.7,1.86,7.4,10.9,9.02,7.56,9.38,4.05,5.94,1.68,0.658,4.64,7.09,1.48,8.94,1.9,5.91
TCTTGTGGATCAAAGGTTAAGAAAGCCGAAGCCT,1.78,1.88,0.101,2.08,0.0498,4.58,7.94,7.64,7.24,8.31,1.84,3.48,0.81,-0.181,1.3,1.98,-0.205,2.8,0.693,1.82
ATCTCTAGGTAAATATAGTTCAGTGAATGCAAAT,0.614,5.89,1.51,2.5,1.12,0.691,1.16,0.903,1.13,1.05,1.8,1.91,1.61,1.65,1.19,1.38,0.957,0.923,1.21,0.851
GCATACAGGTGAAACGCAGGTAACTCAGGGTGGC,-0.0721,0.132,-0.487,-0.143,-0.74,1.35,1.04,0.609,-0.12,0.232,3.57,1.78,-0.446,-0.192,-0.115,-0.254,-0.513,0.243,-0.373,0.744
AGAATGAGGTGACCAAAGATCAGGGAAACGCTTG,0.916,0.957,-0.26,0.478,-0.291,2.24,2.48,2.2,0.478,1.46,4.37,4.21,0.497,0.08,0.216,0.534,-0.16,0.899,-0.253,1.3
CCTAGCACGCCAGGGTCACTCAAGCATTTCGCTT,1.59,1.52,-0.519,1.79,-1.1,2.81,0.36,0.763,-0.35,-0.137,-0.508,0.0216,-0.715,-1.26,0.342,2.48,-0.243,2.55,-0.31,2.44
CAAACTAGGTCTAAGGTCAAAGTCGAGCCAACCA,5.18,4.6,2.94,4.32,1.16,6.52,10.5,9.19,9.22,10.2,3.97,5.92,1.31,0.848,2.46,4.42,1.59,4.7,1.21,4.14
ATATGTAGGTTGGCTGGGGTCATTCAGACTAGGC,4.06,3.56,2.01,4.28,2.04,4.46,2.66,3.18,0.972,1.89,2.56,2.75,1.35,1.7,2.57,5.98,4.44,5.69,0.758,2.62
ACTCGGAGGACAAAGGTCAGAGCAACGCCAGTGA,4.23,4.45,1.56,3.47,0.134,5.14,7.86,7.16,6.17,7.18,0.873,3.67,0.771,-0.247,2.78,3.99,0.422,5.03,0.859,4.58
CCTAGTAGGTCAAGGTCACACACGCTATAGGTAC,6.32,5.5,2.71,4.64,1.12,5.98,9.25,7.51,5.53,7.55,8.26,7.96,1.56,0.61,3.98,4.96,1.81,5.14,2.09,5.1
CCTAGTTGGTCGGGAGGTCACACACCGGATATGA,3.79,3.32,2.67,3.48,1.04,3.89,2.12,2.73,0.776,2.07,-0.134,1.89,0.253,0.694,3.59,4.29,2.4,4.55,2.58,3.47
